This is a sample that favours compounds with a hit; in the whole collection about 10% have one here.
JMJD2A Tudor = blocks the human JMJD2A Tudor domain | O75164 | AlphaScreen JMJD2A-Tudor / H3K4me3 peptide binding | Potency, µM (highest dose often 114 µM), without a hit: at the highest dose activity change, negative = inhibition, actives largely listed as inhibitors | 390,000 tested, 4.4% active; note: % is set by controls: 0 for no effect and ±100 for the full control effect; nearly all actives have a fitted effect of over 50% in size
GLS inhibitor = blocks human kidney-isoform glutaminase activity; O94925; Potency, µM (series often up to 45.5 µM), for inactives: top-dose activity change, negative = inhibition, usual class: inhibitors; AID 624170; GLS enzymatic activity, qHTS titration; 410,000 tested, 0.21% active; note: % is set by controls: 0 for no effect and ±100 for the full control effect
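Coupled fluorescence readout: glutamate oxidase/HRP/Amplex Red detect glutamate formed by hKGA from L-glutamine (1 mM solution added). Buffer 45 mM KH2PO4 pH 8.2, 0.02% Tween-20; reads at t0 and 30 min RT.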
G9a block = G9a (human) methyltransferase inhibition; 350,000 tested, 8.8% active; G9a H3K9 monomethylation, AlphaScreen, 2 h; Q96KQ7; Potency, µM (highest dose often 102 µM), inactives show at the top dose activity, negative = inhibition, usual class: inhibitors; note: % is set by controls: 0 for no effect and ±100 for the full control effect; nearly all actives have a fitted effect of over 75% in size
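G9a (20 nM) was preincubated 15 min with compound, then reacted 2 h at room temperature with 500 nM biotin-H3K9 peptide and 20 µM SAM. Monomethyl-H3K9 detected by AlphaScreen using anti-H3K9me1 antibody.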
L3MBTL1 block = blocks human L3MBTL1. Potency, µM (titrated, usually from 57.1 µM), inactives show at the highest dose activity, negative = inhibition, usual class: inhibitors. 230,000 tested, 0.66% active. Q9Y468. AlphaScreen L3MBTL1–H3K9me1 peptide binding; note: % is set by controls: 0 for no effect and ±100 for the full control effect; nearly all actives have a fitted effect of over 60% in size
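L3MBTL1 50 nM + b-AHA-H3(1-15)K9me1 75 nM, 30 min RT; compound added, 30 min RT; streptavidin donor/Ni-chelate acceptor beads 10 ug/mL each final, 30 min RT dark; AlphaScreen read.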
HP1b chromo inh = inhibitors of HP1-beta chromodomain binding to methylated histone tails; P83916; AlphaScreen HP1-beta / biotin-H3K9me3 peptide binding; Potency, µM (highest dose often 114 µM), for the others: at the highest dose activity change, negative = inhibition, hits mostly inhibitors; 390,000 tested, 0.56% active; AID 540317; note: nearly all actives have a fitted effect of over 70% in size
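Compound inhibition of the preformed complex between 50 nM HP1-beta and 50 nM biotinylated H3K9me3 peptide was read by AlphaScreen. Buffer was PBS pH 7.4 with 0.01% Tween-20. Incubations ran 30 min at room temperature, with 10 ug/mL donor/acceptor beads.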
BAZ2B block = BAZ2B (human) inhibition; Q9UIF8; AlphaScreen BAZ2B-H3K14Ac peptide displacement; Potency, µM (highest dose often 114 µM), for inactives: at the highest dose activity change, negative = inhibition, actives largely listed as inhibitors; 360,000 tested, 4.4% active; AID 504333; note: % is set by controls: 0 for no effect and ±100 for the full control effect; nearly all actives have a fitted effect of over 60% in size
Target sequence (Q9UIF8 whole entry, looked up): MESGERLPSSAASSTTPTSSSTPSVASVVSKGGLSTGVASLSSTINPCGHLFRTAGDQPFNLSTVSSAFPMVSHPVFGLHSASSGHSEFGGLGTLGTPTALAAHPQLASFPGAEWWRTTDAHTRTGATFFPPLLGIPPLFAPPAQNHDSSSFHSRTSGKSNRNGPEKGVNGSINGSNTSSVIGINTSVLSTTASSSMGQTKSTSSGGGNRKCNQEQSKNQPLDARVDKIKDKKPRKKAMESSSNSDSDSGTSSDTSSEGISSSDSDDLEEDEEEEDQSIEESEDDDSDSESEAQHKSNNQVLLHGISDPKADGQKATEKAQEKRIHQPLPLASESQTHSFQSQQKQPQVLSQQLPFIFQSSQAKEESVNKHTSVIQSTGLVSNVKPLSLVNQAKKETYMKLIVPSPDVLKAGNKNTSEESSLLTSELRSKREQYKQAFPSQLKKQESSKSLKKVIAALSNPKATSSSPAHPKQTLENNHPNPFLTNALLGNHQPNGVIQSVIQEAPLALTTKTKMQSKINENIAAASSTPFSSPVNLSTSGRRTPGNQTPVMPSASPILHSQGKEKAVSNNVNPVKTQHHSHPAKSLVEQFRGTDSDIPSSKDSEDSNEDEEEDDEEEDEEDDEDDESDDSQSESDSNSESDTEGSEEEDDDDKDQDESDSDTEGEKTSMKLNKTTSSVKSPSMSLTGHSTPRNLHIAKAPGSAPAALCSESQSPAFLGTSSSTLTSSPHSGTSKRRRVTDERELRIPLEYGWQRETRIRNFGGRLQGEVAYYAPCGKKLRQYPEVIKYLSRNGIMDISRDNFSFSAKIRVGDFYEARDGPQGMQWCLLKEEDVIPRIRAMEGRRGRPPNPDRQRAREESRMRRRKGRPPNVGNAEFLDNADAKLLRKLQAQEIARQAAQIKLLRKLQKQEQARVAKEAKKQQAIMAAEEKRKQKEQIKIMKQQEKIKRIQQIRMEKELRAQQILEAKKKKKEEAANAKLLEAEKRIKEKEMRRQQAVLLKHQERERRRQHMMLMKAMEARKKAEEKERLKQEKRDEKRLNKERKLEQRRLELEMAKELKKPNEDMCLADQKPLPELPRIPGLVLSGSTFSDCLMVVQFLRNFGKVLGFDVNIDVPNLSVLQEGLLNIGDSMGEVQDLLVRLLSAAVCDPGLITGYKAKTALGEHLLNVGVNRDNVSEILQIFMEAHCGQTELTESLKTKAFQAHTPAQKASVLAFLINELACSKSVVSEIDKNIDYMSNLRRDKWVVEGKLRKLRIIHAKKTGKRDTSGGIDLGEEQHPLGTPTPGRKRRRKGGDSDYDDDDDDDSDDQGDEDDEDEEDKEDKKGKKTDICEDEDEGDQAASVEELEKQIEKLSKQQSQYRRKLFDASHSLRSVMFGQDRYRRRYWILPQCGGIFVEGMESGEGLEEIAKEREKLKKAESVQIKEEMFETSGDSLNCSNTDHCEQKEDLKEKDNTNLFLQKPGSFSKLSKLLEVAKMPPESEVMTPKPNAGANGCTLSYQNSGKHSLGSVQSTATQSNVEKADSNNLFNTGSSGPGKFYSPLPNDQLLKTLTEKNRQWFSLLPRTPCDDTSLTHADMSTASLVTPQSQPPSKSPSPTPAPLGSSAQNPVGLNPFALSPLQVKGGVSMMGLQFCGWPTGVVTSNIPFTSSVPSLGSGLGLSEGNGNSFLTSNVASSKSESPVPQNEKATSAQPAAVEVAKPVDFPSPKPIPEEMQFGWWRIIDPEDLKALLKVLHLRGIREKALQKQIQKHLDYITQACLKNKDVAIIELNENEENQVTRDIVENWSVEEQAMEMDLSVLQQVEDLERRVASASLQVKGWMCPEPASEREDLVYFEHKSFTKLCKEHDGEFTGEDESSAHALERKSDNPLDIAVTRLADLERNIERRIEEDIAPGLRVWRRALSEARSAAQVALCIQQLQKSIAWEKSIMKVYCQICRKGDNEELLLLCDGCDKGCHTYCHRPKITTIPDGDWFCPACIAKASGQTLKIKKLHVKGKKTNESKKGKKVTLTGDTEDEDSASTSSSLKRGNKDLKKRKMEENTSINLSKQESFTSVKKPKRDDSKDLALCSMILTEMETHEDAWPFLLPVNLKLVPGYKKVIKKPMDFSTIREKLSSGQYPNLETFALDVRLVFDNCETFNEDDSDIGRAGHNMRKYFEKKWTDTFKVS
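AlphaScreen displacement: compounds (up to 110uM) incubated 30 min at room temperature with a preformed 50 nM BAZ2B/50 nM biotinylated H3K14Ac peptide complex in PBS pH 7.4 with Tween-20. Donor and acceptor beads at 10 ug/mL final added, 20 min light-protected before reading.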
Numbers without * were called inactive; ? = inconclusive; · = no result given; ! = a repeat was not active; [ ] = another dose, or the depositor's remark. Calls come from the whole dose curve; as a rule, active = well fitted curve in the direction sought with a large enough effect; inconclusive = small, poorly fitted or top-dose-only effect, or another doubt; inactive = no such curve, though single readings can be large; an effect the other way counts as inactive or inconclusive. Potency is the fitted concentration of half-maximal effect.

SMILES	JMJD2A Tudor	GLS inhibitor	G9a block	L3MBTL1 block	HP1b chromo inh	BAZ2B block
O=C(c1ccccc1)c1cc(Cl)ccc1N1C(=O)C=CC1=O	18µM*	?	1.8µM*	-16%	10µM*	79µM*
COC(=O)[C@H]1CN(C(=O)c2ccccc2)C(=O)N1	-7%	6%	·	12%	22%	-7%[57.1 µM]
COc1ccc(-c2nnc(SCCOc3ccccc3C)o2)cc1OC	-4%	0%	-35%[59 µM]	·	49%	0%
Fc1ccc2nc(Nc3ccccc3)sc2c1	-2%	3%	8%	0%	17%	-2%
O=C(CCCN=C1NS(=O)(=O)c2ccccc21)OCc1ccccc1	-2%	-3%	45µM*	-1%	25%	2%
COc1ccc(Cl)cc1NC(=O)CSc1sc2c(O)cc(=O)[nH]c2c1C#N	-13%	-7%	?	·	11%	-31%
COc1cccc(C(C)=C2SC(=S)NC2=O)c1	-35%	27%	·	·	?	·
O=C(CSC1=NC(=O)C(Cc2ccccc2)C(=O)N1)Nc1ncccn1 (stereo not given)	·	·	79µM*	-3%	·	-6%
CC12CCC=CC1C(c1ccc3ccccc3c1)N(Cc1ccccc1)C2=O (stereo not given)	-21%	·	·	·	22%	·
CN(C)CCNC(=O)C(=O)C1C(=O)Nc2ccccc21 (stereo not given)	·	·	32µM*	6%	·	-10%
O=C(CC1N=C2c3ccccc3N=C(SCC(=O)Nc3cccc(Cl)c3)N2C1=O)NCc1cccs1 (stereo not given)	-20%	-8%	30%[59 µM]	·	58%	1%
Cc1ccccc1NS(=O)(=O)c1ccc2[nH]c3c(c2c1)CCCCC3	45µM*	6%	?	·	-33%	-29%[57.1 µM]
C=CC[n+]1ccc2ccccc2c1C	?	2%	-37%	-3%	10%	3%
Cc1ccc(C)c(OCCOCCn2c(-c3ccc(Br)cc3)nc3ccccc3c2=O)c1C	12%	1%	0%[59 µM]	·	58%	13%
CCc1ccc(C(=O)c2cnc3ccc(OC)cc3c2N2CCN(CC)CC2)cc1	-30%	-4%	40µM*	-17%	19%	50µM*
CC1=NN(c2ccc(C)c(C)c2)C(=O)/C1=C/c1ccc2c(c1)n(C)c(=O)n2C	-19%	-3%	7.1µM*	-9%	2%	?
CN(C)S(=O)(=O)c1cccc(NC(=O)CNc2cccc(S(=O)(=O)N3CCCCC3)c2)c1	·	14%	·	·	·	·
CCN1CCN(C(=O)c2ccccc2NC(=O)c2ccc(Cl)cc2)CC1	-14%	-8%	45µM*	·	7%	-8%
Cc1cc(C)n(/N=C\c2c(O)ccc3ccccc23)c(=O)c1C(N)=O	89µM*	10%	1.1µM*	·	19%	1%
Cc1ccccc1NC1=C/C(=N\S(=O)(=O)c2cccs2)c2ccccc2C1=O	6.3µM*	-1%	3.2µM*	·	?	10µM*
Cc1nn(Cc2cccc(C(=O)O)c2)c(C)c1[N+](=O)[O-]	-8%	-4%	12%	3%	30%	-12%
COc1ccc(C(OCC(O)CNCCc2ccc(S(N)(=O)=O)cc2)c2ccc(OC)cc2)cc1 (stereo not given)	-30%	1%	-7%	·	10%	-27%
CCOCCn1c(N2CCCC2)nc2c1c(=O)n(C)c(=O)n2C	-8%	-7%	71µM*	0%	35%	4%
Cc1cccc(N2CCN(C(=O)Cn3ncc4c3-c3cc(C)ccc3OC4)CC2C)c1 (stereo not given)	?	16%	?	·	-9%	32µM*
Cc1ccc(CN2CCC(CNc3ncnc4onc(-c5ccc(F)cc5)c34)CC2)cc1	-5%	-5%	-6%[59 µM]	·	25%	0%[57.1 µM]
SMILES	JMJD2A Tudor	GLS inhibitor	G9a block	L3MBTL1 block	HP1b chromo inh	BAZ2B block
N#CCCN/N=C(\Cc1nc2ccccc2[nH]1)c1ccccc1	-31%	10%	50µM*	·	-6%	-19%
CCOC(=O)CCc1c(C)n[nH]c1C	-18%	3%	-28%	·	27%	-18%
Cc1nc2ccccc2c(=O)n1C1CCCCCC1	-5%[11.4 µM]	1%	-2%[59 µM]	1%	73%	9%
CCOc1ccc(NC(=O)Cn2nnc(C(=O)NCCc3ccccc3)c2N)cc1	-10%	-3%	-3%[59 µM]	·	53%	·
CC1CCc2c(sc3nnn(Cc4cccc(C(=O)OC(C)C)c4)c(=O)c23)C1 (stereo not given)	6%	7%	18µM*	·	35%	3%
Cc1nn(-c2nnc(NC3CCCCC3)nn2)c(C)c1Br	45µM*	4%	22µM*	?	?	14µM*
O=[N+]([O-])c1cc([N+](=O)[O-])c2nonc2c1Nc1ccc(O)cc1	50µM*	38%	11µM*	-15%	?	?
COC(=O)CN=Cc1c(O)n(-c2ccc(Cl)cn2)c(=O)c2ccccc12	-12%	-1%	-2%	4%	24%	-1%
COc1ccccc1C(=O)Nc1ccc(S(=O)(=O)Nc2nccs2)cc1	-8%	-9%	?	·	10%	-19%
CN(CCO)c1ccc(C=NNc2ccc([N+](=O)[O-])cc2S(=O)(=O)Nc2ccccc2C(=O)O)cc1	45µM*	11µM*	·	?	45µM*	·
O=C(/C=C\c1ccc(O)c(O)c1)O[C@@H]1C[C@](O)(C(=O)O)C[C@@H](O)[C@@H]1O	·	·	0.35µM*	·	·	·
O=[N+]([O-])c1ccc(S(=O)(=O)NCc2nc3cccnc3n2Cc2ccccc2Cl)cc1	-15%	9%	24%[59 µM]	·	6%[57 µM]	2%
Cc1cc(C)n(-c2ccc(C(=O)Nc3ccc4c(c3)OCO4)cc2)n1	-13%	-2%	-14%	·	1%	-22%
CC(O)c1cccc(N=Cc2ccc3ccccc3c2O)c1 (stereo not given)	?	45%	1.8µM*	-1%	0%	?
CCCC(C)c1nnc(NC(=O)C2CCCO2)s1 (stereo not given)	-12%	-10%	?	-6%[11.4 µM]	-21%	-1%
CN(C)CCCN1c2ccc3ccccc3c2Sc2cccc(Cl)c21	50µM*	27%	·	·	?	·
O=C(NCCO)/C(=C\c1ccco1)NC(=O)c1ccco1	-6%	2%	32µM*	2%	38%	-1%
C/C(=N\N=c1/sc2ccccc2n1C)c1ccc(N2CCOCC2)cc1	-24%	1%	7.9µM*	-26%	-19%	-35%
Cc1ccc(CNC(=O)Cn2cc3c(n2)-c2c(oc(C(=O)N4CCOCC4)c2C)CC3)cc1	-12%	-3%	-5%[59 µM]	·	33%	?
